Assay in all cases: NCI-60 one-dose screen, 48 h (100 = growth as untreated, 0 = no growth, -100 = all killed)
Holding throughout (conditions): 10 µM unless noted

Test [1] relates to T-47D breast.
Test [2] concerns BT-549 breast.
Test [3] concerns MDA-MB-435 melanoma.
For test [4], the system named is SW-620 colon.
For test [5], the system named is MCF7 breast.
Test [6] concerns HCT-116 colon.
Test [7] deals with HCC-2998 colon.
Test [8] relates to KM12 colon.

This is part of a sample that, as a whole, favours compounds with a hit. Of some 83,000 tested, about 20% had one in any assay.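 The test compound was applied at a single concentration to cells in 96-well plates for 48 hours, and percent growth was recorded.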 Values without a mark were called inactive. Calls of active or inactive are those of the source. How the source made its calls: active means growth percent below 10; inactive means the rest.

Experimental findings from PubChem BioAssay (NCI) are described below.

Turning to `CCN(C)S(=O)(=O)Nc1cccc(Nc2ncnc3cc(NC(=O)CCl)ccc23)c1Cl`, the growth in test [1] was 16%; in test [2], -4.04% (active); in test [3], -5.32% (active); in test [4] it was -53.5% (active); in test [5], -5.68% (active); in test [6] it was 0.862% (active). Besides, the growth in test [7] was 39.1%; in test [8], 1.71% (active).

`O=C(c1ccncc1)N1N=C(c2ccc(Cl)cc2)C[C@H]1c1cn(-c2ccccc2)nc1-c1ccccc1`: the growth was 87.6% in test [1]; 92.5% in test [2]; 89.3% in test [3]; 101% in test [4]; 74.8% in test [5]; 73.5% in test [6]. The growth in test [7] is 92.2%; in test [8], 86.1%.

For `C/C(=N\O)c1ccc(Cl)cc1`, the growth in test [1] is 110%; in test [2] it was 96%; in test [3] it was 112%; in test [4], 99.9%; in test [5], 101%; in test [6] it was 97.5%. Also, the growth in test [7] was 95.9%; in test [8], 118%.

Consider `C=C1C(=O)O[C@H]2[C@H]1CC/C(Cn1cc(-c3ccccc3)nn1)=C\CC[C@@]1(C)O[C@@H]21`, for which the growth in test [1] is -38% (active); in test [2], -61.1% (active); in test [3] it was -21.5% (active); in test [4], -79.1% (active); in test [5], -60.1% (active); in test [6], -67.1% (active). For the same molecule, the growth was 5.21% (active) in test [7] and 56% in test [8].

In the case of `C1CCC([PH+](C2CCCCC2)C2CCCCC2[PH+](C2CCCCC2)C2CCCCC2)CC1.[Au].[CH-]1CCCCC1C1CCCC[N-]1` (configuration not stated), the growth is -45.3% (active) in test [1]; -40.4% (active) in test [2]; -63.1% (active) in test [3]; -76.4% (active) in test [4]; -30.5% (active) in test [5]; -40.5% (active) in test [6]. The growth in test [7] was -90.1% (active); in test [8] it was -85.2% (active).

For `N#Cc1nc(-c2ccccc2)oc1S(=O)(=O)N1CCN(c2ccccc2)CC1`, the growth in test [1] is 91.1%; in test [2], 90.8%; in test [3], 86.3%; in test [4], 64.1%; in test [5], 51.5%; in test [6], 44.9%. The figures for the growth in test [7] and in test [8] were 102% and 104%, respectively.

With `COc1ccc(OC)c(/C=N/Nc2ncnc3c2c(C)nn3C)c1`, the growth is 84.6% in test [1]; 101% in test [2]; 105% in test [3]; 107% in test [4]; 85.2% in test [5]; 109% in test [6]. For the same molecule, the growth in test [7] is 102%; in test [8], 103%.

On to `O=C(N/N=C/c1c(Cl)cccc1Cl)c1cccnc1Nc1cccc(C(F)(F)F)c1`, for which the growth in test [1] is 15.7%; in test [2] it was 43%; in test [3], 36.2%; in test [4], 44.9%; in test [5], 23.2%; in test [6], 35.5%. The growth is 72.2% in test [7] and 41.9% in test [8].

Regarding `COc1ccc(-c2nc3c(ncc4ccc(=O)[nH]c43)s2)cc1`, the growth in test [1] is 78.7%; in test [2], 86.4%; in test [3], 80.6%; in test [4] it was 66.5%; in test [5], 62.5%; in test [6], 79.2%. The growth is 91% in test [7] and 64.8% in test [8].

For `Cc1ccc2c(Cn3cc(CSc4nc5ccccc5o4)nn3)cc(=O)oc2c1`, the growth in test [1] is 100%; in test [2] it was 104%; in test [3], 102%; in test [4] it was 106%; in test [5] it was 100%; in test [6], 104%. In addition, the growth was 115% in test [7] and 113% in test [8].

Consider `Oc1c(I)cc(I)cc1CNCCN(Cc1ccccn1)Cc1ccccn1`, for which the growth in test [1] was -36% (active); in test [2], -33.6% (active); in test [3], -66.6% (active); in test [4], -42.5% (active); in test [5], -6.6% (active); in test [6], -45.1% (active). In addition, the growth in test [7] is -86.8% (active); in test [8], -38.9% (active).

Turning to `c1ccc([P+](c2ccccc2)(c2ccccc2)c2ccc3c4ccc([P+](c5ccccc5)(c5ccccc5)c5ccccc5)c5cccc(c6cccc2c63)c54)cc1`, the growth in test [1] is 23.6%; in test [2], -1.26% (active); in test [3], 3.29% (active); in test [4], 10%; in test [5] it was 16.1%; in test [6], 8.67% (active). Further, the figures for the growth in test [7] and in test [8] were 17.9% and -9.19% (active), respectively.

Turning to `Nc1c(C(=O)Nc2ccccc2C(F)(F)F)sc2nc3c(cc12)CCC3`, the growth in test [1] was 67.4%; in test [2], 115%; in test [3], 92.8%; in test [4], 96%; in test [5] it was 95.8%; in test [6], 107%. Also, the growth in test [7] was 94.6%; in test [8], 113%.

As for `COc1cc2ncnc(Nc3ccc(F)c(Cl)c3)c2cc1OCC(=O)N1CCN(c2ccccc2)CC1`, the growth in test [1] was 77.4%; in test [2] it was 106%; in test [3], 95.6%; in test [4], 101%; in test [5] it was 90%; in test [6] it was 67.7%. The growth in test [7] is 97.8%; in test [8], 102%.
